Experiments:
Experiment in all cases: DAPPL (digital affinity profiling via proximity ligation, sequencing); 10 mM Tris-HCl pH 7.5, 50 mM NaCl, 1 mM DTT, 4% glycerol, room temperature, 30 min; GST-TFs on glutathione beads, 16-mer random dsDNA library, 0.1% formaldehyde crosslink after washing; high values mean tight binding
Conditions in all cases: protein: recombinant; tags: N-terminal GST; dsDNA, one strand shown
ERF = target: T1, ERF (Homo sapiens, UniProt P50548 1-548)
T1 sequence: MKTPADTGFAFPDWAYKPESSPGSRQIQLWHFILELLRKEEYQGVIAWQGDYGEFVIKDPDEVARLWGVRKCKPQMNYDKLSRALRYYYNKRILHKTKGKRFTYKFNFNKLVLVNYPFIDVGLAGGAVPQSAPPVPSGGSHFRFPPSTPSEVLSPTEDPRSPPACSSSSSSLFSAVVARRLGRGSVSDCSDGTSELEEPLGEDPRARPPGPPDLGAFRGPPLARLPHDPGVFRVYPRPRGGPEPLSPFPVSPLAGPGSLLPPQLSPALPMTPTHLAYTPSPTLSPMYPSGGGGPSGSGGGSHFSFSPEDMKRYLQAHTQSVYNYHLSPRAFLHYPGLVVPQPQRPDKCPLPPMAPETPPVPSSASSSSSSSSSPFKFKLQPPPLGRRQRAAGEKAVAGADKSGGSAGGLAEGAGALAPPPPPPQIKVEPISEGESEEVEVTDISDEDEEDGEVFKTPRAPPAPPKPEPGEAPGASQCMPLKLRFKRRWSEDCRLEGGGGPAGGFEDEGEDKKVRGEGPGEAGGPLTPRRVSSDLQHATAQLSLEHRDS
Outline: (§1)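 GST fusions of human transcription factors were expressed in yeast and captured with glutathione beads. Once given DNA barcodes and pooled alongside a tag-only sample, they were incubated for 30 min at room temperature with 200 nmole of a random double-stranded 16-mer DNA library in Tris/NaCl/DTT/glycerol buffer, then washed, crosslinked (0.1% formaldehyde), proximity-ligated, PCR-amplified and sequenced on an Illumina NextSeq500. The binding signal of each hexamer is its read frequency for a factor divided by its frequency for the tag-only sample.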

ETV3L = target: T2, ETV3L (Homo sapiens, UniProt Q6ZN32 1-361)
T2 sequence: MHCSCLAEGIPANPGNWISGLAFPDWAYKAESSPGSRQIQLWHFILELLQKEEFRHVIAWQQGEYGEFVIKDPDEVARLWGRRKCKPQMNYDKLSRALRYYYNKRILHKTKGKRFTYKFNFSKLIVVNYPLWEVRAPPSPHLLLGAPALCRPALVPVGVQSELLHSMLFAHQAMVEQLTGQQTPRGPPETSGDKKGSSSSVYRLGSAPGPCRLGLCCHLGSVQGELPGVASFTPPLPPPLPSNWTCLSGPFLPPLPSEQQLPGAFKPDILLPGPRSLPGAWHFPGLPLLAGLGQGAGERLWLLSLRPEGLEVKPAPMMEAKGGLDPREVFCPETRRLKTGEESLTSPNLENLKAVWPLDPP
Outline: as §1

ETS2 = target: T3, ETS2 (Homo sapiens, UniProt P15036 1-469)
T3 sequence: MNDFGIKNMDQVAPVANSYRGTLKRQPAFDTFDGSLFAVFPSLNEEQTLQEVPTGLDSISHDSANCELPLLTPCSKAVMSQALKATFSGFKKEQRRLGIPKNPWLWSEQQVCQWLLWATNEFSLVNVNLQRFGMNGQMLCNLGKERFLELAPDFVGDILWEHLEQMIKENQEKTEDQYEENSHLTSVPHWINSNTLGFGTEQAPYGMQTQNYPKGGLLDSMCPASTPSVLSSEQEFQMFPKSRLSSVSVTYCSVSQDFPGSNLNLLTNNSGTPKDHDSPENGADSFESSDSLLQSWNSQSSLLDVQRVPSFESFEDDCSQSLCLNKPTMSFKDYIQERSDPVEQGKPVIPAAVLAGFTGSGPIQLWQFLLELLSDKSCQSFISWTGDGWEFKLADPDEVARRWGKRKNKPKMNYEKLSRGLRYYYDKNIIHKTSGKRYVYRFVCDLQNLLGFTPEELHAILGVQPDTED
Outline: as §1

SPDEF = target: T4, SPDEF (Homo sapiens, UniProt O95238 1-335)
T4 sequence: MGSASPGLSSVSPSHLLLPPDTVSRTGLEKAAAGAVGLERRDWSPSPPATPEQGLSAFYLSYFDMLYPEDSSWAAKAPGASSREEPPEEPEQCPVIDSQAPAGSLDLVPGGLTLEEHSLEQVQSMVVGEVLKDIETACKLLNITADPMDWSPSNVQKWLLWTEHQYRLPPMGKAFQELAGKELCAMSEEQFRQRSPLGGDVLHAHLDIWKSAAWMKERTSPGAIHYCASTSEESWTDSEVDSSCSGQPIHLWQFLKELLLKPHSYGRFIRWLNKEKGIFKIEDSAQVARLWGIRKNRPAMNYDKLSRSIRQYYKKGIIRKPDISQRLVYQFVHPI
Outline: as §1

ETV7 = target: T5, ETV7 (Homo sapiens, UniProt Q9Y603 1-341)
T5 sequence: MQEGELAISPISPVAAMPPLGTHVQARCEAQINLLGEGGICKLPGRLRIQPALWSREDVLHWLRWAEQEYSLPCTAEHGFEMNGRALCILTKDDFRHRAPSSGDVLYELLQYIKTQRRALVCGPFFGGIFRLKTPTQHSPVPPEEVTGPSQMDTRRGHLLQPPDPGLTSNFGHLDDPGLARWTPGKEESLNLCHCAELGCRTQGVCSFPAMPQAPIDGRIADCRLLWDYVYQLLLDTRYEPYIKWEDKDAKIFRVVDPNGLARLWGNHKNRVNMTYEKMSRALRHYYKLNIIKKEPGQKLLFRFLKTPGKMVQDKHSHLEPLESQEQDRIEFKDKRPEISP
Outline: as §1

ELF5 = target: T6, ELF5 (Homo sapiens, UniProt Q9UKW6-2 1-255)
T6 sequence: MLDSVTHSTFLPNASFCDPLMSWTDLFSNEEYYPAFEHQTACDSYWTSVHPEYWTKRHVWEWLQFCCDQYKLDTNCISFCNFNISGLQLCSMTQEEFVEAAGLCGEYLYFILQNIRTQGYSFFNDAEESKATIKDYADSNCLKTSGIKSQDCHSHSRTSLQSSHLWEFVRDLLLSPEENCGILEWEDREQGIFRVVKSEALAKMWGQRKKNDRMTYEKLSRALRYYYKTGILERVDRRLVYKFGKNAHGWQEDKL
Outline: as §1

ETV3 = target: T7, ETV3 (Homo sapiens, UniProt P41162-2 1-143)
T7 sequence: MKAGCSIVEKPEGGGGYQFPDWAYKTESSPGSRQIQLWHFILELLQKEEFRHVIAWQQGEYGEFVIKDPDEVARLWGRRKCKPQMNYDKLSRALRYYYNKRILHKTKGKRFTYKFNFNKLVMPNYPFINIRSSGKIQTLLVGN
Outline: as §1

ETV6 = ETV6 (Homo sapiens, UniProt P41212 1-452)
Outline: as §1

Chain of ETV6 (P41212 whole entry): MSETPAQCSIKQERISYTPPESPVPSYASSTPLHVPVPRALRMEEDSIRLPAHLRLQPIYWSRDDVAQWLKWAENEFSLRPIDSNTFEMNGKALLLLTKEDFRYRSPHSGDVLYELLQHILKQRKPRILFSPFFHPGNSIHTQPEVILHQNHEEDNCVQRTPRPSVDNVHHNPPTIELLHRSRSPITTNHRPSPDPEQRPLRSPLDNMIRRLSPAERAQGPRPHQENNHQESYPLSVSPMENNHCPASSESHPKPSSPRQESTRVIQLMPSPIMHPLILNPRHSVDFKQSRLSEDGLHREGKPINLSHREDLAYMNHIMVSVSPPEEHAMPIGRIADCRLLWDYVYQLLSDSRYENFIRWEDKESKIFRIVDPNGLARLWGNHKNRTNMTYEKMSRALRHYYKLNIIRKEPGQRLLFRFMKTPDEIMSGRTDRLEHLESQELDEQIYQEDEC

Sequence	binding signal (ERF)	binding signal (ETV3L)	binding signal (ETS2)	binding signal (SPDEF)	binding signal (ETV7)	binding signal (ELF5)	binding signal (ETV3)	binding signal (ETV6)
CTGTTG	1.17 fold enrichment (6-mer frequency, TF over GST control)	1.07 fold enrichment (6-mer frequency, TF over GST control)	1.21 fold enrichment (6-mer frequency, TF over GST control)	1.12 fold enrichment (6-mer frequency, TF over GST control)	1.05 fold enrichment (6-mer frequency, TF over GST control)	1.09 fold enrichment (6-mer frequency, TF over GST control)	1.21 fold enrichment (6-mer frequency, TF over GST control)	1.08 fold enrichment (6-mer frequency, TF over GST control)
CAAGCA	1.15 fold enrichment (6-mer frequency, TF over GST control)	1.17 fold enrichment (6-mer frequency, TF over GST control)	1.25 fold enrichment (6-mer frequency, TF over GST control)	1.06 fold enrichment (6-mer frequency, TF over GST control)	1.1 fold enrichment (6-mer frequency, TF over GST control)	1.11 fold enrichment (6-mer frequency, TF over GST control)	1.16 fold enrichment (6-mer frequency, TF over GST control)	1.14 fold enrichment (6-mer frequency, TF over GST control)
TAATCC	1.12 fold enrichment (6-mer frequency, TF over GST control)	1.21 fold enrichment (6-mer frequency, TF over GST control)	1.36 fold enrichment (6-mer frequency, TF over GST control)	1.44 fold enrichment (6-mer frequency, TF over GST control)	1.28 fold enrichment (6-mer frequency, TF over GST control)	1.19 fold enrichment (6-mer frequency, TF over GST control)	1.29 fold enrichment (6-mer frequency, TF over GST control)	1.27 fold enrichment (6-mer frequency, TF over GST control)
ACCTCC	1.35 fold enrichment (6-mer frequency, TF over GST control)	1.49 fold enrichment (6-mer frequency, TF over GST control)	1.41 fold enrichment (6-mer frequency, TF over GST control)	1.5 fold enrichment (6-mer frequency, TF over GST control)	1.4 fold enrichment (6-mer frequency, TF over GST control)	1.49 fold enrichment (6-mer frequency, TF over GST control)	1.33 fold enrichment (6-mer frequency, TF over GST control)	1.4 fold enrichment (6-mer frequency, TF over GST control)
ATCCCG	1.4 fold enrichment (6-mer frequency, TF over GST control)	1.33 fold enrichment (6-mer frequency, TF over GST control)	1.44 fold enrichment (6-mer frequency, TF over GST control)	1.71 fold enrichment (6-mer frequency, TF over GST control)	1.27 fold enrichment (6-mer frequency, TF over GST control)	1.7 fold enrichment (6-mer frequency, TF over GST control)	1.41 fold enrichment (6-mer frequency, TF over GST control)	1.52 fold enrichment (6-mer frequency, TF over GST control)
GCAAAA	1.14 fold enrichment (6-mer frequency, TF over GST control)	1.06 fold enrichment (6-mer frequency, TF over GST control)	1.18 fold enrichment (6-mer frequency, TF over GST control)	1 fold enrichment (6-mer frequency, TF over GST control)	1.09 fold enrichment (6-mer frequency, TF over GST control)	1.06 fold enrichment (6-mer frequency, TF over GST control)	1.07 fold enrichment (6-mer frequency, TF over GST control)	1.04 fold enrichment (6-mer frequency, TF over GST control)

Source: PMC7862700, “An all-to-all approach to the identification of sequence-specific readers for epigenetic DNA modifications on cytosine”
